# Results filed as inconclusive are left out. Unmarked numbers belong to inactive results. Active and inactive are the calls of the source. Calls come from the whole dose curve; as a rule, active = well fitted curve in the direction sought with a large enough effect; inconclusive = small, poorly fitted or top-dose-only effect, or another doubt; inactive = no such curve, though single readings can be large; an effect the other way counts as inactive or inconclusive.
# Legend:
# [1] = Drug repurposing screens with cells derived from glioblastoma tumor samples (AID 1345199); conditions: GBM patient neurospheres viability, ATP luminescence, 48 h; note: nearly all actives have a fitted effect of over 40% in size
# How it was run: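 Primary testing used CD133+ neurospheres from four GBM patients, seven concentrations, 48 h exposure and ATP-based viability; confirmation added three slower-growing patient lines.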
# OV90 = assay: Primary qHTS to identify gynecologic anti-cancer compounds using libraries of approved drugs and bioactive compounds (AID 1345084); conditions: Gynecologic cancer cell panel viability, ATPlite luminescence, 48 h; series mostly up to 57.5 µM; note: nearly all actives have a fitted effect of over 55% in size
# How it was run: (§1)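 ATP-based viability (ATPlite), 1,000 cells/well, 16 h pre-incubation, 48 h compound at 37 C, 5% CO2, 15 min RT before read.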
# PA-1 = assay: as above; conditions: Gynecologic cancer cell panel viability, ATPlite luminescence, 48 h; series mostly up to 57.5 µM
# How it was run: as §1
# Tov-21-G = assay: as above; conditions: Gynecologic cancer cell panel viability, ATPlite luminescence, 48 h; series mostly up to 57.5 µM
# How it was run: as §1
# Tov112D = assay: as above; conditions: Gynecologic cancer cell panel viability, ATPlite luminescence, 48 h; series mostly up to 57.5 µM
# How it was run: as §1
# JEG-3 = assay: as above; conditions: Gynecologic cancer cell panel viability, ATPlite luminescence, 48 h; series mostly up to 57.5 µM
# How it was run: as §1
# [2] = qHTS assay to identify inhibitors of the type 1 interferon - major histocompatibility complex class I in skeletal muscle: Counter screen cell viability and HiBit confirmation (AID 1347412); conditions: iHSKM muscle cells + IFN-b, HiBiT or CellTiter-Glo, 24 h; for activity change, negative = inhibition: Viability, at 45.9 µM (top of the series); for all read-outs here: nearly all actives have a fitted effect of over 60% in size
# How it was run: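 After 24 h with human IFN-beta (4 ng/ml) and compound titrations (top 46 uM final, 1:3, 12 points), HLA-B HiBit myoblasts were lysed for either Nano-Glo HiBiT luminescence or CellTiter Glo viability on paired plates.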
# SKOV3 = assay: Primary qHTS to identify gynecologic anti-cancer compounds using libraries of approved drugs and bioactive compounds (AID 1345084); conditions: Gynecologic cancer cell panel viability, ATPlite luminescence, 48 h; series mostly up to 57.5 µM; note: nearly all actives have a fitted effect of over 55% in size
# How it was run: as §1
# [3] = at 45.9 µM (top of the series), tumour line B
# [4] = at 45.9 µM (top of the series), tumour line D
# [5] = at 46 µM (top of the series), tumour line A
# [6] = at 46.1 µM (top of the series), tumour line C
# % is set by controls: 0 for no effect and ±100 for the full control effect; potency is the fitted concentration of half-maximal effect.
smiles,measurement,setting,value
O=C(O)c1nc(=O)[nH]c(=O)[nH]1,"activity, negative = cell killing",[1]; [3],0.794%
same,"activity, negative = cell killing",[1]; [4],6.49%
same,"activity, negative = cell killing",[1]; [5],-9.41%
same,"activity, negative = cell killing",[1]; [6],-6.32%
Cc1cccc2c1CC[C@H](CN1CCC(c3c(Cl)cccc3Cl)CC1)C[C@@H]2O,Potency,OV90,inactive
same,Potency,PA-1,11.2 µM (active)
same,Potency,Tov-21-G,inactive
same,Potency,Tov112D,inactive
COc1cc2c(cc1OC)CC(=O)N(CCCN(C)C[C@H]1Cc3cc(OC)c(OC)cc31)CC2,"activity, negative = cell killing",[1]; [3],-14.4%
same,"activity, negative = cell killing",[1]; [4],-19.2%
same,"activity, negative = cell killing",[1]; [6],-34%
same,Potency,[1]; tumour line A,11.2 µM (active)
N#Cc1c(N(CC(=O)O)CC(=O)O)sc(C(=O)O)c1CC(=O)O,"activity, negative = cell killing",[1]; [3],-0.252%
same,"activity, negative = cell killing",[1]; [4],0.729%
same,"activity, negative = cell killing",[1]; [5],-24.3%
same,"activity, negative = cell killing",[1]; [6],4.23%
Cc1cc2c(cc1C1(c3ccc(C(=O)O)cn3)CC1)C(C)(C)CCC2(C)C,Potency,JEG-3,inactive
same,Potency,OV90,inactive
COc1ccc2nc3cc(Cl)ccc3c(Nc3cc(CN4CCCC4)c(O)c(CN4CCCC4)c3)c2n1,"activity change, negative = inhibition",[2],-8.41%
O=C1CN2Cc3c(ccc(Cl)c3Cl)N=C2N1,"activity change, negative = inhibition",[2],-3.92%
Clc1ccc(C2(c3ccc(-c4cn[nH]c4)cc3)CCNCC2)cc1,Potency,JEG-3,inactive
same,Potency,SKOV3,31.6 µM (active)
same,Potency,Tov-21-G,12.6 µM (active)
same,Potency,Tov112D,inactive
N#CC(c1ccc(Cl)cc1)c1c(Cl)cc(-n2ncc(=O)[nH]c2=O)cc1Cl (stereo unspecified),"activity, negative = cell killing",[1]; [3],-18.3%
same,Potency,[1]; tumour line C,16.4 µM (active)
COc1c(C)cnc(Cn2cnc3c(Cl)nc(N)nc32)c1C,Potency,[2]; HiBiT,0.222 µM (active)
CCNC(=O)c1noc(-c2cc(C(C)C)c(O)cc2O)c1-c1ccc(CN2CCOCC2)cc1,Potency,JEG-3,inactive
same,Potency,OV90,3.98 µM (active)
same,Potency,PA-1,0.251 µM (active)
O=C(Nc1cccc(Cl)c1)Nc1ncc(CCNc2ncnc3ccsc23)s1,"activity change, negative = inhibition",[2],8.48%
